Results as given in PubChem BioAssay AID2023 (NMMLSC, 2009).
Out of some 320,000 compounds screened, about 1,100 (0.34%) were called active.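 How the source made its calls: active means GFP response vs DMSO above a set limit, about the screen mean plus 3 SD (cut at about 150% in these data); inconclusive means under 70 cell events counted for the yeast strain; inactive means the rest.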 The sample as a whole holds a higher share of actives than the screen did.

Assay: modulators of LAP4-GFP expression in yeast, primary screen, S. cerevisiae, multiplex flow cytometry, MLPCN library (AID 2023)
Settings: 3 h, at 10 µM, stronger effect = higher value, median GFP as percent of DMSO wells

Row | Compound | GFP response vs DMSO
1 | COc1ccc(NC(=O)/C(Cl)=C(/Cl)S(=O)Cc2ccc(C)cc2)cn1 (configuration not stated) | 201% (active)
2 | CCn1c(=S)[nH]c2cc(S(=O)(=O)N3CCOCC3)ccc21 | 89.3% (inactive)
3 | COC(=O)C[n+]1cccc2ccccc21 | 212% (active)
4 | Cc1ccc2cccc(S(=O)(=O)N3CCN(c4ccccc4F)CC3)c2n1 | 110% (inactive)
5 | Cc1ccc(C(C[N+](=O)[O-])c2c(C)cc3ccccn23)cc1 (configuration not stated) | 97.5% (inactive)
6 | COC(=O)N/N=C/c1cn(CCCOc2ccc(C)cc2)c2ccccc12 | 89.7% (inactive)
7 | CCOCc1c(C(=O)N2CCN(Cc3ccc(Br)s3)CC2)oc2ccccc12 | 102% (inactive)
8 | CN(C)CCc1c[nH]c2ccc(Cn3cncn3)cc12 | 119% (inactive)
9 | COc1ccc(NC(=O)C2C3C=CC(C3)C2C(=O)NCc2ccccn2)c(OC)c1 (configuration not stated) | 92.5% (inactive)
10 | O=c1[nH]c(SCc2cccc(F)c2)nc2ccccc12 | 108% (inactive)
11 | O=c1[nH]c(CCl)nc2cc(-c3ccc(Cl)cc3)sc12 | 163% (active)
12 | CCCCN1C(=O)c2ccc(C(=O)Nc3ccc(S(=O)(=O)N(C)C)cc3)cc2C1=O | 93.7% (inactive)
13 | CCOc1ccc(C(c2c(C)[nH][nH]c2=O)c2c(C)[nH][nH]c2=O)cc1OCC | 128% (inactive)
14 | CC(NC(=O)COc1cccnc1[N+](=O)[O-])c1ccc(Cl)cc1Cl (configuration not stated) | 116% (inactive)
15 | COc1cc(C)c(C(C)C)cc1S(=O)(=O)n1ccnc1 | 89.6% (inactive)
16 | Cc1ccc(-c2nn(C(C)(C)C)c3ncnc(N)c23)cc1 | 190% (active)
17 | CCCCCCSc1ccc([C@@H]2[C@@H]3C(=O)N(CC)C(=O)[C@@H]3[C@]3(C(=O)OC)CCCCN23)cc1OC | 90.1% (inactive)
18 | O=C(CCC1CCN(C(=O)c2cccc(Cl)c2F)CC1)Nc1ccccc1 | 106% (inactive)
19 | CCN1/C(=C\c2ccc3ccccc3[n+]2CC)Sc2cc(C)ccc21 | 501% [may fluoresce green] (active)
20 | O=C(CC1N=C2c3ccccc3N=C(SCc3ccccc3Cl)N2C1=O)NCc1ccco1 (configuration not stated) | 97.5% (inactive)
21 | CCCn1nc(C(=O)NNC(=O)CSCC(=O)Nc2cc(C)on2)c2ccccc2c1=O | 91.7% (inactive)
22 | Nc1ccccc1SC(C[N+](=O)[O-])c1ccccc1 (configuration not stated) | 209% (active)
23 | CCC(C)n1[nH]c(=O)cc1N (configuration not stated) | 92.7% (inactive)
24 | COc1ccc([C@H]2CC(=O)C=C(/C=C/c3ccccc3)C2)cc1 | 115% (inactive)
25 | O=C(CSc1ncn[nH]1)N/N=C/c1ccc(F)cc1 | 117% (inactive)
26 | CCOc1ccc(S(=O)(=O)Nc2ccc(OC)nc2)cc1 | 98.1% (inactive)

Row | Compound | GFP response vs DMSO
27 | O=C(NCCc1csc(-c2ccccc2)n1)c1ccccc1F | 120% (inactive)
28 | CCC1Sc2ccc(S(=O)(=O)CCC(=O)NCc3cccs3)cc2NC1=O (configuration not stated) | 106% (inactive)
29 | Cc1ccc(-c2nn(-c3ccccc3)cc2C(=O)NC2CCC(O)CC2)cc1 (configuration not stated) | 94.9% (inactive)
30 | Cc1cc2ccccc2n1CCNC(=O)COc1ccc2ccccc2c1 | 112% (inactive)
31 | Oc1ccc(Br)cc1/C=N/Nc1ccccn1 | 287% (active)
32 | Cc1nc([N+](=O)[O-])nn1C12CC3CC(CC(Br)(C3)C1)C2 | 109% (inactive)
33 | CC(C)(C)OC(=O)C[C@@H]1C/C=C\C[C@@H](CC(=O)N[C@H](CO)Cc2ccccc2)C(=O)NC[C@@H](c2ccccc2)OC1=O | 83% (inactive)
34 | O=C(NNC(=S)NC(=O)c1cn(-c2ccccc2)nc1-c1ccccc1)c1ccncc1 | 159% (active)
35 | Cc1ccc(C2CCN(C(=S)Nc3cccc(Cl)c3)C2)cc1 (configuration not stated) | 158% (active)
36 | CN(CCO)Cc1csc2ccc(Br)cc12 | 106% (inactive)
37 | C[C@H](NC(=O)C1CC(=O)N(c2ccc3c(c2)OCO3)C1)C(=O)NCc1ccco1 (some centres not stated) | 94% (inactive)
38 | Cc1cc(N)n2nc(-c3ccc(C(C)(C)C)cc3)cc2n1 | 77.9% (inactive)
39 | Cc1cccc([C@@H]2[C@@H]3C(=O)N(Cc4ccccc4)C(=O)[C@@H]3[C@]3(C)C(=O)N(c4ccc(Br)cc4)C(=O)N23)c1 | 98.8% (inactive)
40 | Cc1cccc(C)c1N1CCN(S(=O)(=O)N2CCOCC2)CC1 | 110% (inactive)
41 | O=Cc1c(NCCCN2CCCC2=O)c2ccccc2[nH]c1=O | 100% (inactive)
42 | CCc1ccc(S(=O)(=O)N/N=C\c2ccc([N+](=O)[O-])o2)cc1 | 87.6% (inactive)
43 | Cc1cccc(N)c1SC1CCCCC1O (configuration not stated) | 92.2% (inactive)
44 | COc1ccc(C)cc1NC(=O)CSc1cccc[n+]1[O-] | 99.3% (inactive)
45 | Cc1onc(-c2ccccc2)c1C(=O)NNC(=S)NC(=O)c1ccc(F)cc1 | 102% (inactive)
46 | CC(C)[C@@H]1COC(c2cccc(C3=N[C@H](C(C)C)CO3)c2)=N1 | 163% (active)
47 | CC(C)C(=O)Nc1c2c(nn1-c1ccccc1)CSC2 | 104% (inactive)
48 | CC1(C)CC(=O)C2=C(C1)N=C1SCCC(=O)N1C2c1ccc(C(F)(F)F)cc1 (configuration not stated) | 98.2% (inactive)
49 | CCOc1ccc(-n2c(SC(C)C(=O)OC)nc3c(c2=O)SCC3)cc1 (configuration not stated) | 95.9% (inactive)
50 | COc1ccc(OCc2cc(C(=O)N3CCCC3)no2)c2ccccc12 | 85.3% (inactive)
51 | CC(C)c1nc(SCC(=O)Nc2cccc(C(=O)O)c2)c2c3c(sc2n1)CCCC3 | 99.7% (inactive)
52 | CCCn1nc(C(=O)NNC(=O)CCOc2ccccc2OCC)c2ccccc2c1=O | 217% (active)

Row | Compound | GFP response vs DMSO
53 | CCOC(=O)c1ccccc1NC(=S)N1CCC(C(N)=O)CC1 | 111% (inactive)
54 | Cc1cccc(C)c1NC(=O)C(c1ccccc1)N1CC(=O)Nc2ccccc21 (configuration not stated) | 90.5% (inactive)
55 | CC(Oc1ccc2ccccc2c1)C(=O)NNC(=S)NC(=O)c1ccco1 (configuration not stated) | 237% (active)
56 | Cc1ccc(Oc2nc(-c3ccccn3)nc3ccccc23)cc1 | 151% (active)
57 | O=C(CN1CCCSc2ccccc21)N1CCN(S(=O)(=O)c2cccc(F)c2)CC1 | 110% (inactive)
58 | O=C(Nc1ccon1)c1nc[nH]c1C(=O)NCc1ccccc1 | 94.7% (inactive)
59 | CC(C)Oc1ccc(CCC(=O)NNC(=S)NCc2ccccc2)cc1 | 103% (inactive)
60 | COc1ccccc1N1CCN(S(=O)(=O)c2ccc(Cl)cc2)CC1 | 110% (inactive)
61 | Cc1cccc(C)c1NC(=O)CN(C)C(=O)CCC(=O)c1ccccc1 | 104% (inactive)
62 | NC(=O)c1ccccc1N=Cc1ccc2ccccc2c1 | 88.2% (inactive)
63 | COc1cccc(NC(=O)COc2cccnc2[N+](=O)[O-])c1 | 94.7% (inactive)
64 | Cn1c(SCC(=O)Nc2cccc(NC(=O)c3cccs3)c2)nnc1-c1ccncc1 | 94.8% (inactive)
65 | Cc1noc(C)c1S(=O)(=O)N(C)Cc1ccccc1 | 91.9% (inactive)
66 | COc1ccc(CN2CN(C(C)C)CSC2=S)cc1 | 162% (active)
67 | O=C(c1ccc(N2CCOCC2)c([N+](=O)[O-])c1)N1CCN(c2ccccc2F)CC1 | 96% (inactive)
68 | Cc1cc(C)nc(S/C=C/C(=O)c2ccccc2)n1 | 239% (active)
69 | CC(C)c1ccc(NC2CCCN(C(=O)c3ccncc3)C2)cc1 (configuration not stated) | 93.3% (inactive)
70 | Cc1ccc(S(=O)(=O)N(C)C)cc1NC(=O)c1ccc(-n2cncn2)c([N+](=O)[O-])c1 | 98% (inactive)
71 | C#CCOCCOCCOCCNc1nc(N2CCN(C(=O)CCCCCCCCCCNC(=O)[C@H](CCCCN)n3cc(C)nn3)CC2)nc(N2CCN(C(=O)CCCCCCCCCCNC(=O)[C@H](CO)n3cc(CCCSC)nn3)CC2)n1 | 155% (active)
72 | COc1ccc(-n2c(C)cc(C(=O)CN3C(=O)NC4(CCc5ccccc54)C3=O)c2C)cc1 (configuration not stated) | 96.4% (inactive)
73 | COc1ccc(C2(c3ccc(OC)cc3)NC(=O)N(CC(=O)Nc3cc(C)on3)C2=O)cc1 | 92.2% (inactive)
74 | C#CCOCCOCCOCCNc1nc(N2CCN(C(=O)CCCCCCCCCCNC(=O)[C@H]([C@@H](C)CC)n3cc(CCCCN=C(N)N)nn3)CC2)nc(N2CCN(C(=O)CCCCCCCCCCNC(=O)[C@H](CO)n3cc(CCCSC)nn3)CC2)n1 | 135% (inactive)
75 | COC(=O)Cc1cnc(NC(=O)CSc2nc(C(C)C)cc(=O)[nH]2)s1 | 114% (inactive)
76 | O=c1[nH]c2ccccc2n2c(-c3ccccc3)nnc12 | 87.9% (inactive)
77 | O=C(CCC(=O)OCc1cccc(C(=O)Oc2ccccc2)c1)Nc1cccc2ccccc12 | 104% (inactive)
78 | CC(C)C(=O)N1CC(=O)Nc2ccc(F)cc2C1c1ccc(F)cc1 (configuration not stated) | 108% (inactive)

Row | Compound | GFP response vs DMSO
79 | CCN1/C(=C/c2ccc3ccc(C)cc3[n+]2CC)Sc2ccccc21 | 319% [may fluoresce green] (active)
80 | CC(C)CC(=O)N1CCN(Cc2cccc(Cl)c2)CC1 | 102% (inactive)
81 | COc1ccccc1NC(=O)C[n+]1ccccc1 | 109% (inactive)
82 | Cc1ccc(S(=O)(=O)c2nnn3c2nc(N2CCN(c4ccccn4)CC2)c2ccccc23)cc1 | 104% (inactive)
83 | Cc1cccc(NC(=O)CSc2nnc(CCNC(=O)OC(C)(C)C)o2)c1C | 95.1% (inactive)
84 | C[n+]1ccc(/C=C/c2c[nH]c3ccccc23)cc1 | 214% (active)
85 | COc1ccc(-n2nc(C(=O)NCC(=O)N3CCCCCC3)c3ccccc3c2=O)cc1Cl | 112% (inactive)
86 | CCc1noc(C)c1C(=O)Nc1nc(-c2ccccc2)cs1 | 115% (inactive)
87 | O=C(Nc1cc(Cl)cc(Cl)c1)C(NCCCO)c1ccccc1 (configuration not stated) | 99.3% (inactive)
88 | CCC(=C/c1sc2ccc3ccccc3c2[n+]1C)/C=C1\Sc2ccc3ccccc3c2N1C | 283% (active)
89 | COc1cnc(-c2ccccn2)nc1Oc1ccc(C(C)(C)C)cc1 | 107% (inactive)
90 | O=C1C=CC(=O)N1c1ccc(N2CCCCC2)cc1 | 179% (active)
91 | N#C/C(=C\N1CCOCC1)S(=O)(=O)c1ccc(Cl)cc1 | 113% (inactive)
92 | OC(CNCCc1ccc(Cl)cc1Cl)COc1ccccc1 (configuration not stated) | 93.6% (inactive)
93 | CCOC(=O)Cn1c(=O)oc2cc(S(=O)(=O)N(C)Cc3ccco3)ccc21 | 107% (inactive)
94 | CCn1c(/C=C/c2ccc([N+](=O)[O-])o2)nc2ccccc2c1=O | 358% (active)
95 | CCOc1ccc(/C=N/NC(N)=S)cc1 | 109% (inactive)
96 | O=C(Nc1nnc(-c2ccc(Cl)cc2)o1)c1ccccc1Br | 159% (active)
97 | S=C1SCN(CCN2CCOCC2)CN1Cc1ccccc1 | 111% (inactive)
98 | CC[C@@H](C)[C@@H]1CN([C@@H](C)CN2CCC[C@H]2CN2C(N)=NC[C@H]2C(C)C)C(=N)N1CCc1ccc(Cl)c(Cl)c1 | 102% (inactive)
99 | Cc1ccc(NC(=O)N2CCSc3ccccc32)cc1 | 96.8% (inactive)
100 | Cc1ccc(C(=O)N2CCCC(c3ccccc3)=N2)cc1 | 107% (inactive)
101 | CC1CC2=C(CC1/C=N/NC(N)=S)C(C)(C)CCC2 (configuration not stated) | 154% (active)
102 | CCCCNc1c(-c2ccc(OC)c(Sc3ccc(OC)cc3)c2)nc2ccc(Cl)cn12 | 141% (inactive)
